This is an account of results in ChEMBL document CHEMBL1961873, “Compounds: GSK PKIS; Assays: Nanosyn kinase panel” (2012).

Assay [1] concerns Epidermal growth factor receptor (Homo sapiens), P00533 [T790M]. The following applies: at 1 µM.
Assay [2] concerns Epidermal growth factor receptor (Homo sapiens), P00533 [L858R,T790M]. The note with it: at 0.1 µM.
For assay [3] the test system is unchanged. The following applies: at 1 µM.
Assay [4] has as its target Ephrin type-A receptor 2 (Homo sapiens) (UniProt P29317). The note with it: at 0.1 µM.
For assay [5] the target is unchanged. The following applies: at 1 µM.
Assay [6] addresses T1, Ephrin type-A receptor 3 (Homo sapiens) (UniProt P29320).
T1 sequence (whole entry): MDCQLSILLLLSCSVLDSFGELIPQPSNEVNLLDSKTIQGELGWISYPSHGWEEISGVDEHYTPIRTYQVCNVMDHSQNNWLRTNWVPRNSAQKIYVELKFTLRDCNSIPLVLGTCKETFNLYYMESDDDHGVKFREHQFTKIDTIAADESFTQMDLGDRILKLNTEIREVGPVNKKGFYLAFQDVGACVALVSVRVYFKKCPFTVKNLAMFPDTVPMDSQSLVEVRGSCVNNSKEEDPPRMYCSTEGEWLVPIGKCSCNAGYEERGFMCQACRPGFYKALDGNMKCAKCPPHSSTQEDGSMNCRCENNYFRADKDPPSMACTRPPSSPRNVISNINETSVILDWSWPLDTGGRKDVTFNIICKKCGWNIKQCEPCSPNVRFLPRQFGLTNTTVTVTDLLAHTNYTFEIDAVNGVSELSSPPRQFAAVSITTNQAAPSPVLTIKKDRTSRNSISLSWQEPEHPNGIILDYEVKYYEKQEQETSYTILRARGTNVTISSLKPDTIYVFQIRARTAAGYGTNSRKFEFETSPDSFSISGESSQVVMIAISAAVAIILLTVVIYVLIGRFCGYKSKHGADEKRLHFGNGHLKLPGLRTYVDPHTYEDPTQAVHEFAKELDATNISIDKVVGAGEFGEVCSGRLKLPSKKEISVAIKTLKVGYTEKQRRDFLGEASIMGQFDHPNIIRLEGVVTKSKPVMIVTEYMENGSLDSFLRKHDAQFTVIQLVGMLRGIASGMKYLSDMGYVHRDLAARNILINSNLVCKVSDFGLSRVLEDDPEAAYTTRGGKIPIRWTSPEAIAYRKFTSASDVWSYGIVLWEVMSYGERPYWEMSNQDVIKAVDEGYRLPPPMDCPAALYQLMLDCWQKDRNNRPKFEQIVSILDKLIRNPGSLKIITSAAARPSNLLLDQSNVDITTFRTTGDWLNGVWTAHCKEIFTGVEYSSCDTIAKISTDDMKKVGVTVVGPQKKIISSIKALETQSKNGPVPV
The following applies: at 0.1 µM.

Assay [7] deals with T1, Ephrin type-A receptor 3 (Homo sapiens). The note with it: at 1 µM.
The target in assay [8] is Ephrin type-A receptor 4 (Homo sapiens) (UniProt P54764). The following applies: at 0.1 µM.
Assay [9] shares this target. The following applies: at 1 µM.
For assay [10], the target named is T2, Ephrin type-B receptor 2 (Homo sapiens) (UniProt P29323).
T2 sequence (whole entry): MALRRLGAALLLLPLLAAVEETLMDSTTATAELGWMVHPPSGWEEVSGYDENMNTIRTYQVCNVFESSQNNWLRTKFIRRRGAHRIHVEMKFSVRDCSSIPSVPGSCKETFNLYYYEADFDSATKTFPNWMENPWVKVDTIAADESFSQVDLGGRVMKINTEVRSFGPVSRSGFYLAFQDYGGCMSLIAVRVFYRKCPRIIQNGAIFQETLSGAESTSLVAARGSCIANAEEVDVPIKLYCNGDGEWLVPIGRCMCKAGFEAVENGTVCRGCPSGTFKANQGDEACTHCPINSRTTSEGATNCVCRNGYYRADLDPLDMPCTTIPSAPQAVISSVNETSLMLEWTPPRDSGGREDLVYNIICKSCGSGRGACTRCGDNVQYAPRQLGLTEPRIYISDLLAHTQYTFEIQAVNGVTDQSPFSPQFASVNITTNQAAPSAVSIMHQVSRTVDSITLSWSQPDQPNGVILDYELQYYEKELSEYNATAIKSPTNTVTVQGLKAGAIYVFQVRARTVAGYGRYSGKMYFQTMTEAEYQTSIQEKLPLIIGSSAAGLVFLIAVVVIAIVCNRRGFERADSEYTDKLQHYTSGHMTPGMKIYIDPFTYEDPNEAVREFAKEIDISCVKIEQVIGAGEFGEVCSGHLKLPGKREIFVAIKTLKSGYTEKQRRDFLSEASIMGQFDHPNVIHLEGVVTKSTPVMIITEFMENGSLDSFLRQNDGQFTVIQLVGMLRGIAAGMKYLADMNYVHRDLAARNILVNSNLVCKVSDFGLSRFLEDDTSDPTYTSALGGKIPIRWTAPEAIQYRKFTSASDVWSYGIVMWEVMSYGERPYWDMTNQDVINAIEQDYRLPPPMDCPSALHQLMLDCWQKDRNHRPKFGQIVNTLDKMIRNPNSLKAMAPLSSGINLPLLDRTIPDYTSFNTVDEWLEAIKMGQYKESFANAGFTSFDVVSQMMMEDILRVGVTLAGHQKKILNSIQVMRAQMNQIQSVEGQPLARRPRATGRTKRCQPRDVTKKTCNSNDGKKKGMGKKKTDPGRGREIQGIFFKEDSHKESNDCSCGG
The following applies: at 0.1 µM.

For assay [11], the target named is T2, Ephrin type-B receptor 2 (Homo sapiens). The following applies: at 1 µM.
Assay [12] deals with T3, Ephrin type-B receptor 3 (Homo sapiens) (UniProt P54753).
T3 sequence (whole entry): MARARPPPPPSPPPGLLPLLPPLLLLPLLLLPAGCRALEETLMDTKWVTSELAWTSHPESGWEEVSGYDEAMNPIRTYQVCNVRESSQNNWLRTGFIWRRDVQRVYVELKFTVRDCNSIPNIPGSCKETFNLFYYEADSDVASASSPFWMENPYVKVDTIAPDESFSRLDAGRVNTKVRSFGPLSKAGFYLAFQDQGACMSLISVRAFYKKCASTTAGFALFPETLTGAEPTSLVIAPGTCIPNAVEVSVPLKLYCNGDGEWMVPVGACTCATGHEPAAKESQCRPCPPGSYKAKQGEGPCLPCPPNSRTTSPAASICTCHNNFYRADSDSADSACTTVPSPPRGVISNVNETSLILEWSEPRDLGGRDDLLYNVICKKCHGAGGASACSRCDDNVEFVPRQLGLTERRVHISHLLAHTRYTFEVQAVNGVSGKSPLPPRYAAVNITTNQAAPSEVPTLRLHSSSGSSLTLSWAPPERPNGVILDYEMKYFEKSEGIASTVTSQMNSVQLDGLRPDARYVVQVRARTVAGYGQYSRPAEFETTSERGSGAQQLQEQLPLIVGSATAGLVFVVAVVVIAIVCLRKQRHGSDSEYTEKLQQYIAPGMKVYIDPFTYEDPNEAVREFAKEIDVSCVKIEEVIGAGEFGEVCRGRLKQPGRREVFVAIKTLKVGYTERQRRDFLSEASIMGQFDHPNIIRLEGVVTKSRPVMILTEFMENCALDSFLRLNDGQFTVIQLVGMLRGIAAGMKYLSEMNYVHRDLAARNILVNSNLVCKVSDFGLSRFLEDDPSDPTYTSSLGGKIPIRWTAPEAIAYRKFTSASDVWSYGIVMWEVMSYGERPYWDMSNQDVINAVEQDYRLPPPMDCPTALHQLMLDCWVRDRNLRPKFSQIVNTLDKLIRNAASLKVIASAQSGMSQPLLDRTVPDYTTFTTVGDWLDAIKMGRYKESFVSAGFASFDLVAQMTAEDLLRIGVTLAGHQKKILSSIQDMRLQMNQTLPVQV
The note with it: at 0.1 µM.

Assay [13] addresses T3, Ephrin type-B receptor 3 (Homo sapiens). The following applies: at 1 µM.
In assay [14] the target is T4, Ephrin type-B receptor 4 (Homo sapiens) (UniProt P54760).
T4 sequence (whole entry): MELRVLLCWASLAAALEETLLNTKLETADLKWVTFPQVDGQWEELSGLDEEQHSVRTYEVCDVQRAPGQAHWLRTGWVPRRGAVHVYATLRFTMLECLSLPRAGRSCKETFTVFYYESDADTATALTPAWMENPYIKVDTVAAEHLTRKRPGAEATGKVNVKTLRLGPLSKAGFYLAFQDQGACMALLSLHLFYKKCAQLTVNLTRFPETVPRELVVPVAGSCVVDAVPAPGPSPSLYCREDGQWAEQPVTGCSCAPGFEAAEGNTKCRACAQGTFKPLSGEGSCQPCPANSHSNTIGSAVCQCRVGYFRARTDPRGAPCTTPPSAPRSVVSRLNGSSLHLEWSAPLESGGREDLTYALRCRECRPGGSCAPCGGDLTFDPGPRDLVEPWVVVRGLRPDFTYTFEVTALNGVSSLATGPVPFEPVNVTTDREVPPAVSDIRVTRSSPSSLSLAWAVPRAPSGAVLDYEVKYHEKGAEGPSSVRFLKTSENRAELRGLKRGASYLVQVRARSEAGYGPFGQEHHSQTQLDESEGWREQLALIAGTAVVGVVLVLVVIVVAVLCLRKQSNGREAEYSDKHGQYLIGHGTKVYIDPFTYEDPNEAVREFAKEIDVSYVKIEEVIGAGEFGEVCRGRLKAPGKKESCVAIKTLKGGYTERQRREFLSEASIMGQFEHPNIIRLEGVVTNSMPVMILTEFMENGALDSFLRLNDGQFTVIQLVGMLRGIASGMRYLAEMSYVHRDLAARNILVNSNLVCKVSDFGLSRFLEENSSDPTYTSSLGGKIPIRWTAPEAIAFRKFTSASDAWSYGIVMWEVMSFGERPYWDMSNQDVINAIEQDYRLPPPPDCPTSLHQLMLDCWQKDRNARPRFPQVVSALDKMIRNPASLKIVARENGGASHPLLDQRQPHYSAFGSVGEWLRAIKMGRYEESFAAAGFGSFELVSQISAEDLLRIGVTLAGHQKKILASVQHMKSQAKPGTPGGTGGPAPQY
The following applies: at 0.1 µM.

Assay [15] deals with T4, Ephrin type-B receptor 4 (Homo sapiens). The note with it: at 1 µM.
Assay [16] has as its target Receptor tyrosine-protein kinase erbB-2 (Homo sapiens) (UniProt P04626). The note with it: at 0.1 µM.
Assay [17] has the same target. The note with it: at 1 µM.
Assay [18] concerns the target Receptor tyrosine-protein kinase erbB-4 (Homo sapiens) (UniProt Q15303). The note with it: at 0.1 µM.
Assay [19] has the same target. The following applies: at 1 µM.
Assay [20] deals with Tyrosine-protein kinase Fer (Homo sapiens) (UniProt P16591). The following applies: at 0.1 µM.
Tyrosine-protein kinase Fer (Homo sapiens), sequence (P16591 whole entry, looked up): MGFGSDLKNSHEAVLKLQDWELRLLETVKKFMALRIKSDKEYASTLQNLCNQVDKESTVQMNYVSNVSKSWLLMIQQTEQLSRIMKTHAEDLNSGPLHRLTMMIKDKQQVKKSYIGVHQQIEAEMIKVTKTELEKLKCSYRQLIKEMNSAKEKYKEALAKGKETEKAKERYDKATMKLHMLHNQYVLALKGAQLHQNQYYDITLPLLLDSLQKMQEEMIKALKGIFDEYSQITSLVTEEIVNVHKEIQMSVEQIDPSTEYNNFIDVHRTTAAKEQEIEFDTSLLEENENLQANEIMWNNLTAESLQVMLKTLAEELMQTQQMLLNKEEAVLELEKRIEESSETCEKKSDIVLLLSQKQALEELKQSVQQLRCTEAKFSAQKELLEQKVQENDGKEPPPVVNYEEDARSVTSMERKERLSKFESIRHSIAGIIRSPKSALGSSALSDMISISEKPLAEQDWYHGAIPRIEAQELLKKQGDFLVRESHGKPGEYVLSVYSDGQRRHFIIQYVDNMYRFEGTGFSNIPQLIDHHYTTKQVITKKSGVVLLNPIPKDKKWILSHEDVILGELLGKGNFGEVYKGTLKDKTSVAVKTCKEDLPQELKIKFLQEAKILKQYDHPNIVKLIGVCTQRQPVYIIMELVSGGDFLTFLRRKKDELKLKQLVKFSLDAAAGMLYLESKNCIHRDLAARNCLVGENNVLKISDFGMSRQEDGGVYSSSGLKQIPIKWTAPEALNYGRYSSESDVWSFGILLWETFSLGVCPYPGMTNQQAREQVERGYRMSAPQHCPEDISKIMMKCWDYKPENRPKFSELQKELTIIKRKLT

Ephrin type-A receptor 4 (Homo sapiens), sequence (P54764 whole entry): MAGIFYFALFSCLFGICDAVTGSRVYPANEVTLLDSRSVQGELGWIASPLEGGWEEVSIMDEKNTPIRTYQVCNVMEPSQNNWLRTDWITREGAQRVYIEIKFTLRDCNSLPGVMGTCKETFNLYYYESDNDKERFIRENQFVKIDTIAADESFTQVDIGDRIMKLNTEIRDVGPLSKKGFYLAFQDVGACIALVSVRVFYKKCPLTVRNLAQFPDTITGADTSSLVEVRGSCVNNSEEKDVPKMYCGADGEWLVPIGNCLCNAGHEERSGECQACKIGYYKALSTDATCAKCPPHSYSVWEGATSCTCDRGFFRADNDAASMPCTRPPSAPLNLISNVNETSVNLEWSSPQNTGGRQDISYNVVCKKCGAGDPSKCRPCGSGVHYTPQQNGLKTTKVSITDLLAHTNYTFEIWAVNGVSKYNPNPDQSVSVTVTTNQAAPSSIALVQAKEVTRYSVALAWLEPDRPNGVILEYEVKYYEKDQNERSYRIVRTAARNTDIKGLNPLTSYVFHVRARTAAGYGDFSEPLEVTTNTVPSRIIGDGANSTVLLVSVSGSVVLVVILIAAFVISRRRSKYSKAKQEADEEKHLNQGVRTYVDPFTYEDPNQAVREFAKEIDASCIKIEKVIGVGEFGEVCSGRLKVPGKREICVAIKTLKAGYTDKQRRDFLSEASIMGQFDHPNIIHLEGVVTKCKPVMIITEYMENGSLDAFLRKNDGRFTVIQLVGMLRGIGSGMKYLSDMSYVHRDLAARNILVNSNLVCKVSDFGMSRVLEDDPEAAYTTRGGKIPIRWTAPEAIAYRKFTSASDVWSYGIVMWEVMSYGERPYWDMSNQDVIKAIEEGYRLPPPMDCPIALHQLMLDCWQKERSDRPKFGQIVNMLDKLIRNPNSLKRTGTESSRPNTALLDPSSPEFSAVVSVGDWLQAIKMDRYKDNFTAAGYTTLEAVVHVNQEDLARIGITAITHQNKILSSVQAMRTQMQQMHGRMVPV
Ephrin type-A receptor 2 (Homo sapiens), sequence (P29317 whole entry): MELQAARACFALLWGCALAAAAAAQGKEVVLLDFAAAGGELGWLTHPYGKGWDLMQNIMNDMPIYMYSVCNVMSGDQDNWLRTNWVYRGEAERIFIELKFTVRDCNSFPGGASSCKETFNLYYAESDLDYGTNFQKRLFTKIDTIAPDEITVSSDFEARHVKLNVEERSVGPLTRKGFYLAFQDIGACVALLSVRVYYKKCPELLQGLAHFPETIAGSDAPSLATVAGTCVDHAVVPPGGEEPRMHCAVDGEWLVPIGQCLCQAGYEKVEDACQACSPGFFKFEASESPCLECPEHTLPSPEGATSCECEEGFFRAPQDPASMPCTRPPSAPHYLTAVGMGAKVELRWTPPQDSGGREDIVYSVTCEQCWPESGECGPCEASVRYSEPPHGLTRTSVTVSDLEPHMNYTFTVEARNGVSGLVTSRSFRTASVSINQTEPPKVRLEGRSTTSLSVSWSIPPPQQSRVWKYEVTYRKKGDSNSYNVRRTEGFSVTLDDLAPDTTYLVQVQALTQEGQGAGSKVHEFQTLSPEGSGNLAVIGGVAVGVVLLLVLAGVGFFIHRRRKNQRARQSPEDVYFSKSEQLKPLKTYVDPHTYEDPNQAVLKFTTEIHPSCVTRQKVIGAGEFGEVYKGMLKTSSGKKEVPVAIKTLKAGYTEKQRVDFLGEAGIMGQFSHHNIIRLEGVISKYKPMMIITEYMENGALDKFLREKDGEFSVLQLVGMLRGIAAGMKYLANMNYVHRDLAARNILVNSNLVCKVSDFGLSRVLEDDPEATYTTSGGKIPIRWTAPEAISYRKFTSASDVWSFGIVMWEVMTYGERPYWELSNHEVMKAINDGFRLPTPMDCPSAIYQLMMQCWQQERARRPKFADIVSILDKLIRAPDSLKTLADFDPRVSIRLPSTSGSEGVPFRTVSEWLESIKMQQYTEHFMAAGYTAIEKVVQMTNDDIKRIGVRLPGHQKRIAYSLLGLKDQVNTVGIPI
Epidermal growth factor receptor (Homo sapiens), P00533 [L858R,T790M], sequence (P00533 whole entry T790M/L858R, looked up): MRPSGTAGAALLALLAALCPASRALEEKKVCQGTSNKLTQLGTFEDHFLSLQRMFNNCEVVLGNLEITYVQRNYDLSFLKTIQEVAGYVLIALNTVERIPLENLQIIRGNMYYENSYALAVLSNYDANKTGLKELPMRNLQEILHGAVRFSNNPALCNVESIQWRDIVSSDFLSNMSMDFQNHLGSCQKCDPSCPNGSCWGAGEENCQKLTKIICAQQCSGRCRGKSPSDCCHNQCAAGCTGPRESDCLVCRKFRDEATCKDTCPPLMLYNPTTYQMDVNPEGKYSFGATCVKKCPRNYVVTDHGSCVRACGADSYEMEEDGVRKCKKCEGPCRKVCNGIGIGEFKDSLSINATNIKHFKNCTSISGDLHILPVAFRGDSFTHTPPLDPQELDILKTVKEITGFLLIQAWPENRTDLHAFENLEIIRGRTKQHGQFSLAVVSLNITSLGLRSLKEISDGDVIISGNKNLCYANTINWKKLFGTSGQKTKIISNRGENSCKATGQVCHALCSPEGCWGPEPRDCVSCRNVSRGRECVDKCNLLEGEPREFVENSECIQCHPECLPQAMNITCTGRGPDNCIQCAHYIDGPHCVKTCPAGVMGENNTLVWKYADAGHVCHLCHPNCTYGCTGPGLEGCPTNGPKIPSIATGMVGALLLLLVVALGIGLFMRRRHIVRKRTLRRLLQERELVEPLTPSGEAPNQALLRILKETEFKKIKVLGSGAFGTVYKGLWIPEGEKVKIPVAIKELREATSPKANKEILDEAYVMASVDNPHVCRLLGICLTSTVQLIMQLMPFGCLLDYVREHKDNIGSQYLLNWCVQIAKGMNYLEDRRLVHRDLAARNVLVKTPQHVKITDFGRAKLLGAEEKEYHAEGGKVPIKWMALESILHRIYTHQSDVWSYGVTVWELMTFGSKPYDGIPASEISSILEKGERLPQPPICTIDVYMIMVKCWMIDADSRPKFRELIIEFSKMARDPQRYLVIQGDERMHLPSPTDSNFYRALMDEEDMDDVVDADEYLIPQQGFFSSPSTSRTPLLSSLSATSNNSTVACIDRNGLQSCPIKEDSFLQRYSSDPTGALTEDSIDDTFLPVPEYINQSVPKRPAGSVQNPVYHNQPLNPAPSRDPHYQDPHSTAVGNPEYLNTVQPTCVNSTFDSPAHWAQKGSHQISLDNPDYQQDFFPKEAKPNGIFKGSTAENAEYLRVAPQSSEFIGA

On to `CN1CCC(n2cnc(-c3ccc(F)cc3)c2-c2ccnc(N)n2)CC1`, for which the inhibition in [1] is 1.75%; in assay [2] it was -4.77%; in assay [3] it was 0.83%; in [4], 0.47%; in [5], -0.42%; in [6] it was 1.8%. In addition, the inhibition in [7] was 2.95%; in [8], 5.99%; in assay [9], 7.11%; in assay [10], 5.98%; in assay [11], 11.7%; in assay [12] it was 4.01%. Besides, the inhibition stood at 1.1% in [13]; 1.15% in [14]; 2.9% in assay [15]; 1.81% in [16]; 3.61% in [17]; 8.28% in assay [18]. In addition, the values for the inhibition in assay [19] and in [20] were 18.6% and 1.42%, respectively.

As for `COc1ccc(CNC(=O)c2ccc(-c3cc(-c4nnc(C)o4)ccc3C)cc2)cc1`, the inhibition was 5.47% in [1]; 3.26% in assay [2]; 3.61% in assay [3]; 2.44% in assay [4]; 2.41% in assay [5]; 1.41% in assay [6]. Besides, the inhibition in assay [7] is 4.21%; in assay [8] it was 5.67%; in [9], 15.7%; in [10], 7.58%; in [11] it was 10.6%; in assay [12], -0.7%. The inhibition is 0.39% in [13]; 1.69% in assay [14]; -0.88% in assay [15]; 3.57% in assay [16]; 10.7% in assay [17]; 2.27% in [18]. In addition, the inhibition in assay [19] came out at 7.19%; in assay [20], 2.8%.

Regarding `CNC(=O)c1cc(-c2ccc(F)cc2)cc(-c2ccc(S(=O)(=O)N3CCCC3)cc2)c1N`, the inhibition in [1] is 0.62%; in assay [2] it was -0.37%; in [3], 2.95%; in [4], -2.99%; in assay [5], -1.92%; in assay [6] it was 2.55%. Besides, the inhibition stood at 2.23% in assay [7]; 5.15% in [8]; 6.55% in assay [9]; 2.73% in assay [10]; 5.41% in assay [11]; 0.26% in [12]. In addition, the inhibition in assay [13] was 3.7%; in [14], 1.99%; in assay [15] it was 2.03%; in assay [16], 2.24%; in assay [17], 7.8%; in [18], 5.77%. In addition, the figures for the inhibition in assay [19] and in assay [20] were 10.4% and 2.99%, respectively.
